Data reported in the supplement of paper PMC10849652.
Of roughly 8,800 targets only a part is listed; those with a hit were picked by preference. About 0.5% of all pairs of compound and target were hits. Values without a mark were called inactive.

What was measured:
Assay in all cases: log2 fold change, soluble protein after heating vs DMSO (PISA); higher = thermal stabilisation; K562 lysate, 10 uM; active = over 0.2 and 3.5 SD of the protein, either way, in both replicates (recomputed)
erlotinib = compound: C#Cc1cccc(Nc2ncnc3cc(OCCOC)c(OCCOC)cc23)c1 [erlotinib]
Procedure, shortened: (§1)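 K562 pellets were dounce-homogenised in PBS pH 7.4 containing 1 mM MgCl2, and the crude extract, at 1 mg/mL protein, was exposed to 10 μM compound for 30 min. Aliquots were heated for 3 min across 48°C-58°C, pooled, brought to 0.5% NP-40 at 4°C and spun at 21,000xg for 90 min, with the supernatant taken as soluble protein. TMTpro 16plex LC-MS/MS with equalised channel sums quantified that protein. Values are log-two fold changes in thermal stability relative to solvent controls, taken from duplicates.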

[1] = compound: C/C(=N\NC(=O)C1=CC(=CC=C1)S(=O)(=O)N2CCOCC2)/C3=C(C=CC(=C3)Cl)O
Procedure, shortened: as §1

[2] = compound: C1=CC(=CC=C1C2=NC3=C(N2)C=C(C=C3)C(=O)N)OC4=CC=C(C=C4)Cl
Procedure, shortened: as §1

[3] = compound: C1=CC2=C(C=CC(=C2)/C=C\3/C(=O)NC(=NCC4=CC=CS4)S3)N=C1
Procedure, shortened: as §1

[4] = compound: C1=CC2=NC=CN=C2C=C1/C=C/3\C(=O)NC(=O)S3
Procedure, shortened: as §1

[5] = compound: C1=CC=C(C=C1)C2=NC(=C(N2)C3=CC=NC=C3)C4=CC(=C(C=C4)Cl)O
Procedure, shortened: as §1

[6] = compound: C1=CC=C2C(=C1)C3=NNC4=CC=CC(=C43)C2=O
Procedure, shortened: as §1

[7] = compound: C1CCN(C1)C(=O)NC2=CC=CC(=C2)NC3=NC=C(C(=N3)NCCC4=CN=CN4)Br
Procedure, shortened: as §1

[8] = compound: C1CN(CCC1(CC2=CC=C(C=C2)Cl)N)C3=NC=NC4=C3C=CN4
Procedure, shortened: as §1

IRAK-1-4 Inhibitor I = compound: C1COCCN1CCN2C3=CC=CC=C3N=C2NC(=O)C4=CC(=CC=C4)[N+](=O)[O-] [IRAK-1-4 Inhibitor I]
Procedure, shortened: as §1

ibrutinib = compound: C=CC(=O)N1CCC[C@@H](n2nc(-c3ccc(Oc4ccccc4)cc3)c3c(N)ncnc32)C1 [ibrutinib]
Procedure, shortened: as §1

[9] = compound: CC(=O)c1cnc2ccc(-c3cc(Cl)c(O)c(Cl)c3)nc2c1N[C@H]1CC[C@H](CN(C)C)CC1
Procedure, shortened: as §1

ralimetinib = compound: CC(C)(C)Cn1c(N)nc2ccc(-c3[nH]c(C(C)(C)C)nc3-c3ccc(F)cc3)nc21 [ralimetinib]
Procedure, shortened: as §1

[10] = compound: CC(C)(O)CC(=O)NCCn1ccc2ncnc(Nc3ccc(Oc4cccc(C(F)(F)F)c4)c(Cl)c3)c21
Procedure, shortened: as §1

[11] = compound: CC(C)C1=C2N=C(C=C(N2N=C1)NCC3=CC=CC=C3)NCCCCCCN
Procedure, shortened: as §1

[12] = compound: CC1=C(C(CC(=O)N1)C2=CC=C(C=C2)C(F)(F)F)C(=O)NC3=C(C=C4C(=C3)C=NN4)F
Procedure, shortened: as §1

[13] = compound: CC1=C(C2=C(C=C1)C(=O)C3=CC=CC=C3N2CCCN)C
Procedure, shortened: as §1

[14] = compound: CC1=C(C=C(C=C1)NC(=O)C2=CC(=CC=C2)C(C)(C)C#N)NC3=CC4=C(C=C3)N=CN(C4=O)C
Procedure, shortened: as §1

[15] = compound: CC1=C(C=C(C=C1)NC(=O)C2=CC(=CC=C2)N(C)C)NC(=O)C3=CC=C(C=C3)O
Procedure, shortened: as §1

[16] = compound: CC1=CC=C(C=C1)SC2=C3C=C(SC3=CN=C2)C(=O)N
Procedure, shortened: as §1

Sequence of UniProt Q96KF7 (Q96KF7 whole entry, looked up): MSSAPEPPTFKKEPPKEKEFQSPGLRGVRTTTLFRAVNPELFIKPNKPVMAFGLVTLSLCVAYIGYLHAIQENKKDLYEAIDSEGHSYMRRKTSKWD
Sequence of UniProt O95391 (O95391 whole entry, looked up): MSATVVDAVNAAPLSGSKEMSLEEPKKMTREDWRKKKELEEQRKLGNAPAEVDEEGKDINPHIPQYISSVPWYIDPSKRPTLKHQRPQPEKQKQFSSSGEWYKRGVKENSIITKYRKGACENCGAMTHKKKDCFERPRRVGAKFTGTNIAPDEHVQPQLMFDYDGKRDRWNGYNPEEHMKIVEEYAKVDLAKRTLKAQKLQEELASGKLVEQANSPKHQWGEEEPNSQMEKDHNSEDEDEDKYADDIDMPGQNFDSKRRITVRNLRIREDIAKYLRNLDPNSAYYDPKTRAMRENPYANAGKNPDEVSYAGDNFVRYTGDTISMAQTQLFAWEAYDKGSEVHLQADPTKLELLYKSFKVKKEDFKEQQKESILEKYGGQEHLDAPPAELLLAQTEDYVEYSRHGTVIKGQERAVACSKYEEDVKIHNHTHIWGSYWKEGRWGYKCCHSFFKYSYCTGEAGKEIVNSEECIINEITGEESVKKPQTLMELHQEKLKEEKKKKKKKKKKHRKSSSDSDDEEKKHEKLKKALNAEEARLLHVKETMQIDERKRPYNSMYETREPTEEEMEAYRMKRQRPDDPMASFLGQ
Sequence of UniProt O00161 (O00161 whole entry, looked up): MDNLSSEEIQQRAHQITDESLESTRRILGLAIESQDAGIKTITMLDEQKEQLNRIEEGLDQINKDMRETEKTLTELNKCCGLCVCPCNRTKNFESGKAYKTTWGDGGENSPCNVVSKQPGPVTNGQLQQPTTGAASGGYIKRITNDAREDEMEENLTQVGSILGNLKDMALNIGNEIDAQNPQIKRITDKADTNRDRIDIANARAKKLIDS
Sequence of UniProt O60504 (O60504 whole entry, looked up): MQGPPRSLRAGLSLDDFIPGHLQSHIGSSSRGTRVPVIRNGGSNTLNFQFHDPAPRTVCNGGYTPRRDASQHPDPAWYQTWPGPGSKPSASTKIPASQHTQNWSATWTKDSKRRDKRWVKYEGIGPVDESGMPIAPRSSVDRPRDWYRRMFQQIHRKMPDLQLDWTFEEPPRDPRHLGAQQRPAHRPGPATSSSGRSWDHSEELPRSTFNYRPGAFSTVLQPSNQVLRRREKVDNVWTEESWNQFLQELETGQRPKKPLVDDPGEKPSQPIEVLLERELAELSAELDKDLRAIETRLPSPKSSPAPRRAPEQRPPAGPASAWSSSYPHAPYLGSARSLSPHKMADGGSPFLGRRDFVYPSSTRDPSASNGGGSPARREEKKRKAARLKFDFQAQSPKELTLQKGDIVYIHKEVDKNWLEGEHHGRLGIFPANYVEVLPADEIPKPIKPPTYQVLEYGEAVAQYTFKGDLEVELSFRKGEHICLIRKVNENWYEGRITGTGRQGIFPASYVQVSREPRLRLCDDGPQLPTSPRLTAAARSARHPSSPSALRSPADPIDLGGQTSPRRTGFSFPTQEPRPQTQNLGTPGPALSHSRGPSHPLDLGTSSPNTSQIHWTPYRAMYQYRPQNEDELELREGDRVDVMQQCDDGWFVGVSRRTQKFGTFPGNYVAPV
Sequence of UniProt P10124 (P10124 whole entry, looked up): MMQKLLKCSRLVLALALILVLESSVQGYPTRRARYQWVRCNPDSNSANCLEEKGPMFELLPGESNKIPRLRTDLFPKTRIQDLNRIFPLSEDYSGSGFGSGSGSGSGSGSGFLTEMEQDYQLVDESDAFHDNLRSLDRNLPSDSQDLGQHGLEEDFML
Sequence of UniProt Q13043 (Q13043 whole entry, looked up): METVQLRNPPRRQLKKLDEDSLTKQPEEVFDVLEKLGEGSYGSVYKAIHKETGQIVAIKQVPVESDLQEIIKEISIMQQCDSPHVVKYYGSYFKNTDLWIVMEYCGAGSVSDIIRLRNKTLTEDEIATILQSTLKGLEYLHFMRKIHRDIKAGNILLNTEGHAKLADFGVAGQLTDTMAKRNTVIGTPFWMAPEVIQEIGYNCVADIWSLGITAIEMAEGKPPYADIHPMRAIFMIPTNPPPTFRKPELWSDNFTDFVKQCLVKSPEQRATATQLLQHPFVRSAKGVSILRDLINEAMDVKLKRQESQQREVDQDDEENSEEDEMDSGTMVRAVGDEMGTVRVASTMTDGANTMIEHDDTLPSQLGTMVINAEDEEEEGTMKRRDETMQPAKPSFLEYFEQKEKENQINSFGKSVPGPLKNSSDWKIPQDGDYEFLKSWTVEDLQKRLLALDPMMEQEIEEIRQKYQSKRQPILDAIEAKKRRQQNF
Sequence of UniProt Q96H78 (Q96H78 whole entry, looked up): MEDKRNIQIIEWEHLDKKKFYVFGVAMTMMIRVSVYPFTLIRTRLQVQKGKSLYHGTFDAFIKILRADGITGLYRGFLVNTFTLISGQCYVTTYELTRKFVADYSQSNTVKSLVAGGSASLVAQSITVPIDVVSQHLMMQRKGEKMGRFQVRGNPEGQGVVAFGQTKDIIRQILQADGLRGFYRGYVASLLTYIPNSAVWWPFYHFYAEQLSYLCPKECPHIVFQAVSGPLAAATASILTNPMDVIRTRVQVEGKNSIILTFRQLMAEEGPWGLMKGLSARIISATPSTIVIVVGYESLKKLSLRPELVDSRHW
Sequence of UniProt O95793 (O95793 whole entry, looked up): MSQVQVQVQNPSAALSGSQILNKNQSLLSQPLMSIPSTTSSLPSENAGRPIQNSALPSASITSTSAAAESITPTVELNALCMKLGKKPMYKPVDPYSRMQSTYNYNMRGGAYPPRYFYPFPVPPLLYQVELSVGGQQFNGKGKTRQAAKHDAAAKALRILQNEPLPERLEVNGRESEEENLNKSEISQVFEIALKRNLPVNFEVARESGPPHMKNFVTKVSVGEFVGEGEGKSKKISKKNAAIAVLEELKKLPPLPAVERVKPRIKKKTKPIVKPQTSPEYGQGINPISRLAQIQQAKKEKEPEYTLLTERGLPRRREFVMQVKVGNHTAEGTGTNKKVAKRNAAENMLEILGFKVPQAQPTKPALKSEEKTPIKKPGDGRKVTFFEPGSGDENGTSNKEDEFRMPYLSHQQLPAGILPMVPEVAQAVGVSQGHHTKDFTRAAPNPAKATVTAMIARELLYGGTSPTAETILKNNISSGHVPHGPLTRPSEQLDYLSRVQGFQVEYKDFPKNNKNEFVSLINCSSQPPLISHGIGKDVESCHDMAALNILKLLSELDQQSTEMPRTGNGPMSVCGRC
Sequence of UniProt O15198 (O15198 whole entry, looked up): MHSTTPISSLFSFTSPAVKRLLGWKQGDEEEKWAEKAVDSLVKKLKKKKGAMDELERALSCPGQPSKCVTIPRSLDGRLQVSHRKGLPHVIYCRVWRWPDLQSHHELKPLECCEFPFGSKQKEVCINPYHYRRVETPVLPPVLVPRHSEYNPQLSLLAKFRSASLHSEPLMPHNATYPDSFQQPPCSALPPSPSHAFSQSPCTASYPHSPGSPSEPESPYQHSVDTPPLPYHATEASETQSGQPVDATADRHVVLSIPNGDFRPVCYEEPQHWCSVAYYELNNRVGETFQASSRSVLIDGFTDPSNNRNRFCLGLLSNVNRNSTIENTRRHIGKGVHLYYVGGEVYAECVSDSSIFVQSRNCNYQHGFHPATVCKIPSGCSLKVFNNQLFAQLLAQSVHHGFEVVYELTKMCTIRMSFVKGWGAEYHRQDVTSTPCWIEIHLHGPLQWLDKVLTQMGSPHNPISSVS
Sequence of UniProt O43805 (O43805 whole entry, looked up): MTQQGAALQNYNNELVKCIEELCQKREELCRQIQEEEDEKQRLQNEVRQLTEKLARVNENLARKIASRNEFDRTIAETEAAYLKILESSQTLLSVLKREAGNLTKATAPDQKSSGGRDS
Sequence of UniProt Q96BI1 (Q96BI1 whole entry, looked up): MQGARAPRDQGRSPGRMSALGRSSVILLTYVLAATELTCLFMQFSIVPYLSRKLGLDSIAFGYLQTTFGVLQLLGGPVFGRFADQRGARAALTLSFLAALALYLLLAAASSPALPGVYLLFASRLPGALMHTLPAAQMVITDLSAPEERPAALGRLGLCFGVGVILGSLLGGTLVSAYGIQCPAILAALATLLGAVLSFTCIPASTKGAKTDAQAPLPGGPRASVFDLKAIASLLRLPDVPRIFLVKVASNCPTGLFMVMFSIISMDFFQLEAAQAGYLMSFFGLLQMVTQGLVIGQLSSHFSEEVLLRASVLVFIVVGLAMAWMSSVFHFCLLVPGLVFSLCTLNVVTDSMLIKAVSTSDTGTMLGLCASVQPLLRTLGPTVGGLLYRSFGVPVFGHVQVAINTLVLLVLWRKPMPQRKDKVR
Sequence of UniProt Q9Y3B4 (Q9Y3B4 whole entry, looked up): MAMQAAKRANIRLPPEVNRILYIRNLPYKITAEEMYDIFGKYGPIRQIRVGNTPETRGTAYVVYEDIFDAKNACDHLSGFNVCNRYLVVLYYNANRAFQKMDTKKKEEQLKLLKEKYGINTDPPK
Sequence of UniProt Q13309 (Q13309 whole entry, looked up): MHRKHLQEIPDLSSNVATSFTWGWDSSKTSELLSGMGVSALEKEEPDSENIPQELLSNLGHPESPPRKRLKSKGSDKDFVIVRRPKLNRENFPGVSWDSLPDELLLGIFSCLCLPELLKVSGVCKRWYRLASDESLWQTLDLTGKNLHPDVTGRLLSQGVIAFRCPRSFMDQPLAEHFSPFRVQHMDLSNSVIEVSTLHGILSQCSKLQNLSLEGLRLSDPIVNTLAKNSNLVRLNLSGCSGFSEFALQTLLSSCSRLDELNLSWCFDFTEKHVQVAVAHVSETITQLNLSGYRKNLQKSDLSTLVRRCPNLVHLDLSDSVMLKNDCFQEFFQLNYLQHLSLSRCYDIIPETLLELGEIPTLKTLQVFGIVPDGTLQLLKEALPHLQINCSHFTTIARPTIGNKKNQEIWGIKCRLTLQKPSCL

Row | Target | log2 fold change (erlotinib) | log2 fold change [1] | log2 fold change [2] | log2 fold change [3] | log2 fold change [4] | log2 fold change [5] | log2 fold change [6] | log2 fold change [7] | log2 fold change [8] | log2 fold change (IRAK-1-4 Inhibitor I) | log2 fold change (ibrutinib) | log2 fold change [9] | log2 fold change (ralimetinib) | log2 fold change [10] | log2 fold change [11] | log2 fold change [12] | log2 fold change [13] | log2 fold change [14] | log2 fold change [15] | log2 fold change [16]
1 | TAF9 (UniProt Q16594) | 0.022 | 0.009 | 0.081 | 0.056 | 0.002 | 0.013 | -0.052 | -0.08 | 0.084 | 0.032 | -0.028 | 0.044 | 0.033 | -0.057 | 0.032 | 0.015 | 0.019 | 0.027 | 0.101 | -0.023
2 | STAU1 (UniProt O95793) | 0.02 | -0.001 | -0.032 | 0.002 | -0.016 | -0.08 | -0.007 | -0.018 | -0.003 | 0.055 | 0.043 | -0.021 | 0.03 | -0.011 | 0 | 0.017 | -0.022 | -0.037 | 0.018 | 0.022
3 | SF3B6 (UniProt Q9Y3B4) | 0.011 | 0.047 | 0 | 0.001 | 0.043 | 0.034 | 0.044 | 0.004 | -0.034 | -0.024 | 0.036 | 0.004 | -0.001 | -0.017 | -0.002 | 0.043 | 0.003 | 0.002 | 0.024 | -0.007
4 | SLC29A2 (UniProt Q14542) | -0.147 | 0.016 | -0.04 | 0.013 | -0.028 | -0.033 | 0.018 | 0.018 | 0.085 | 0.102 | 0.035 | 0.045 | 0.082 | -0.036 | 0.043 | -0.001 | -0.011 | 0.041 | 0.072 | 0.006
5 | SLC30A6 isoform 2 (UniProt Q6NXT4) | -0.014 | 0.031 | -0.012 | -0.08 | 0.069 | 0.008 | -0.212 | -0.005 | -0.059 | 0 | 0.052 | -0.019 | -0.013 | -0.016 | -0.023 | 0.047 |  | -0.022 | 0.053 | 0.011
6 | SLU7 (UniProt O95391) | -0.02 | -0.086 | -0.021 | 0.09 | -0.026 | 0.021 | 0.036 | -0.096 | -0.041 | -0.07 | -0.084 |  | -0.013 | -0.018 | 0.045 | -0.029 | -0.015 | 0 | -0.031 | 
7 | SORBS3 (UniProt O60504) | -0.01 | 0.028 | 0.021 | 0.018 | -0.054 | -0.092 | 0.057 | 0.09 | 0.129 | 0.088 | -0.005 | 0.067 | 0.099 | -0.113 | -0.035 |  | -0.158 | 0.046 | -0.05 | -0.114
8 | SLC22A18 (UniProt Q96BI1) | -0.008 | 0.043 | -0.018 | 0.049 | -0.147 |  | -0.03 | -0.062 | 0.004 |  | 0.099 | -0.047 |  |  | 0.049 |  |  | 0.02 |  | 0.011
9 | SMIM8 (UniProt Q96KF7) | -0.057 | 0.005 | 0.028 | 0.004 | -0.004 | -0.137 | 0.028 | 0.026 | 0 | 0.058 | 0.073 | -0.02 | 0.059 | -0.136 | -0.095 | -0.025 | -0.128 | 0.038 | 0.053 | -0.006
10 | SSNA1 (UniProt O43805) | -0.004 | -0.04 | -0.013 | 0.07 | -0.036 | 0.04 | -0.03 | -0.002 | 0.066 | 0.018 | 0.187 | 0.017 | -0.049 | 0.012 | 0.003 | -0.012 | -0.026 | 0.013 | 0.02 | -0.024
11 | SLC25A44 (UniProt Q96H78) | 0.117 | -0.275 | 0.055 | -0.018 | 0.025 | -0.064 | 0.145 | -0.039 | 0.037 | -0.053 | -0.006 | 0.002 | 0.065 | -0.322 | -0.031 |  | -0.017 | 0.038 | -0.118 | 0.002
12 | SNAP23 (UniProt O00161) | -0.01 | 0.037 | -0.025 | 0.047 | 0.02 | 0.039 | 0.022 | 0.018 | 0.03 | 0.038 | 0.021 | -0.003 | -0.01 | 0.01 | -0.04 | -0.015 | 0.045 | 0.015 | -0.013 | 0.011
13 | STK4 (UniProt Q13043) | -0.013 | -0.15 | -0.033 | -0.061 | -0.008 | -0.009 | 0.165 | 0.187 | 0.053 | 0.018 | 0.056 | 0.324 | -0.006 | 0.007 | 0.004 | -0.023 | -0.015 | -0.036 | 0.024 | -0.07
14 | SRGN (UniProt P10124) | -0.034 | 0.023 | 0.051 | -0.019 | 0.05 | 0.051 | -0.069 | 0.065 | -0.139 | 0.013 | 0.109 | 0.084 | 0.001 | -0.159 | -0.018 |  | -0.079 | 0.104 | -0.064 | -0.064
15 | SKP2 (UniProt Q13309) | 0.06 | -0.053 | -0.063 | 0.027 |  | -0.023 | -0.029 | -0.027 | 0.044 | -0.002 |  | -0.137 | 0.137 | 0.045 | 0.058 | -0.041 | 0.023 | -0.097 | -0.015 | -0.576 (active)
16 | SMAD9 (UniProt O15198) | 0.005 | 0.048 | -0.037 | 0.007 | 0.018 | 0.053 | 0.017 | -0.048 | -0.059 | 0 | -0.025 | -0.018 | -0.034 | 0.029 | 0.021 | -0.038 | 0.079 | -0.028 | -0.072 | -0.029
